This passage reports composite z-score, composite Z-score and z-score results from PubChem BioAssay.

The target of one assay is Albumin (Bos taurus) (UniProt P02769). The experiment in a line: compounds binding labelled BSA control protein – biochemical, small-molecule microarray, Alexa647 label, 635/667 nm fluorescence, artefact control for SMM control protein annotation, profiling panel (AID 1118).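 Note: score merges 667 nm emission intensity and signal-to-noise per printed compound spot.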 The note with it: BSA-A647 binding, fluorescence 635 nm, higher = more signal.
Albumin (Bos taurus), sequence (P02769 whole entry, looked up): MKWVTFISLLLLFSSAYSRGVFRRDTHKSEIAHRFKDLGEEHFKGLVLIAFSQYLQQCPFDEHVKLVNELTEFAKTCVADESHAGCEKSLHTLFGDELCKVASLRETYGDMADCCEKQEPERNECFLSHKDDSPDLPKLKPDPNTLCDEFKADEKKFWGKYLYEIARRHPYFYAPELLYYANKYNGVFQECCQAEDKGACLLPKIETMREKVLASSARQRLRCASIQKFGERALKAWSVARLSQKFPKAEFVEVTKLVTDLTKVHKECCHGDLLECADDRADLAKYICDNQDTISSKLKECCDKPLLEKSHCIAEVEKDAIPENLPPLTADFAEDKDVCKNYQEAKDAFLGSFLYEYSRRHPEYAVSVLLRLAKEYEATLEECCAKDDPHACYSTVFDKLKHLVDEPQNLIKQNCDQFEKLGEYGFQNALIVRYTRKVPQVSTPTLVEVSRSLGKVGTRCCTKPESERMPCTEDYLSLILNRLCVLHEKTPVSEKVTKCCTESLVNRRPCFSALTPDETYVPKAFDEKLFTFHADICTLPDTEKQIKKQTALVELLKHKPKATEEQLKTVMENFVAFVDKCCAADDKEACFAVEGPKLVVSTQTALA
The nature of assay [1]: probe aXIP binding to arrayed compounds – biochemical, NeuroSMM set, 635/667 nm fluorescence, primary screen (AID 1119).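 Note: probe is the protein aXip251-270 applied at 1 µg/mL to compound-printed slides; binding of probe to printed compounds measured as 667 nm fluorescence plus signal to noise.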 The note with it: small-molecule microarray, higher = more signal, called active from +8 up or from −8 down.
The nature of assay [2]: probe aNOTCH3 binding on compound microarray – biochemical, small-molecule microarray, 635/667 nm fluorescence, primary screen (AID 1120).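 Note: probe is a biotin-tagged antibody raised against NOTCH3 rather than NOTCH3 protein; score merges spot fluorescence near 667 nm with spot signal to noise.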 The note with it: higher = more signal.
Assay [3] can be described thus: probe aNOTCH2 binding on compound microarray – biochemical, small-molecule microarray, 635/667 nm fluorescence, primary screen (AID 1121).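 Note: score merges feature fluorescence read at 667 nm with its signal to noise.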 The following applies: higher = more signal.
Assay [4] concerns the target Carbonic anhydrase 2 (Homo sapiens) (UniProt P00918). The experiment in a line: compounds binding carbonic anhydrase 2 – biochemical, small-molecule microarray, Alexa647-labelled CAII, profiling panel (AID 1122). The note with it: CAII-A647 binding fluorescence, higher = more signal.
Assay [5] in a line: COS7 lysate on small-molecule microarray, probe aHis, 635 nm (AID 1123).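 Note: z-score combines 667nm fluorescence intensity with signal-to-noise per printed compound spot.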 The note with it: COS7 cell lysate, fluorescence, higher = more signal.
Assay [6] is described as follows: probe aLAP1 signal on lysate-treated microarray – cell lysate, small-molecule microarray, COS7 lysate, primary screen (AID 1124).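 Note: lysate comes from COS7 cells expressing LAP1 and is applied at 0.3 µg/mL; score merges spot fluorescence near 667 nm with signal-to-noise over triplicate slides.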 The note with it: probe aLAP1, fluorescence, higher = more signal.
The next assay has as its system Sam68 (KHDRBS1). The experiment in a line: compounds binding KHDRBS1 protein – biochemical, small-molecule microarray, 635 nm fluorescence, primary screen (AID 1125).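 Note: score merges 667 nm channel intensity with signal to noise over triplicate slides.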 The following applies: higher = more signal.
Assay [7] concerns Chordin-like protein 2 (CHRDL2). The experiment in a line: compounds binding chordin-like 2 – biochemical, small-molecule microarray, 635 nm fluorescence, primary screen (AID 1126).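 Note: printed compound slides probed with Chrdl2 protein at 4 µg/mL for 1 h at 4 C; score merges 667 nm emission intensity with signal to noise over three replicate slides.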 The note with it: fluorescence 635 nm, higher = more signal.
The target in assay [8] is Concanavalin-A (Canavalia ensiformis) (UniProt P02866). The experiment in a line: compounds binding concanavalin A lectin – biochemical, small-molecule microarray, Alexa647 label, 635 nm, artefact control for SMM control protein annotation, primary screen (AID 1127).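 Note: z combines 667 nm emission intensity with signal-to-noise across three replicate slides.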 The following applies: ConA-A647 binding fluorescence, higher = more signal.
Concanavalin-A (Canavalia ensiformis), sequence (P02866 whole entry, looked up): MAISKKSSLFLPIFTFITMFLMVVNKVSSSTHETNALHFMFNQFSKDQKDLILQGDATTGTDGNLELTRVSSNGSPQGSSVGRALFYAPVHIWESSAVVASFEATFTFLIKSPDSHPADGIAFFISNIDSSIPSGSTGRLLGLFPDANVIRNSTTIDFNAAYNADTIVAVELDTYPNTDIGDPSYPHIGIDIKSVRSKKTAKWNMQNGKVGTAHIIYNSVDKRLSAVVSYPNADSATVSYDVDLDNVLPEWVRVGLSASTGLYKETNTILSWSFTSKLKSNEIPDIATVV
Assay [9] in a line: compounds binding Alexa647 anti-His antibody – biochemical, small-molecule microarray, 635 nm fluorescence, artefact control for SMM control protein annotation, primary screen (AID 1128).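 Note: score merges feature fluorescence with signal-to-noise for each printed compound spot.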 The following applies: higher = more signal.
Assay [10] deals with Human papillomavirus type 1a E7 protein (residues 1-88). The experiment in a line: HPV1a E7 small-molecule binders, primary screen, biochemical, small-molecule microarray, residues 1-88, 635 nm (AID 1129). The note with it: small-molecule microarray binding, fluorescence 635 nm; higher = more signal.
Assay [11] deals with Focal adhesion kinase 1 (Homo sapiens) (UniProt Q05397). The experiment in a line: PTK2 protein binding on printed compound slides – biochemical, small-molecule microarray, 635/667 nm fluorescence, BSA, DTT, primary screen (AID 1130).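 Note: composite of spot emission at 667 nm and signal to noise over triplicate slides.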 The following applies: 635 nm fluorescence, higher = more signal.
Focal adhesion kinase 1 (Homo sapiens), sequence (Q05397 whole entry, looked up): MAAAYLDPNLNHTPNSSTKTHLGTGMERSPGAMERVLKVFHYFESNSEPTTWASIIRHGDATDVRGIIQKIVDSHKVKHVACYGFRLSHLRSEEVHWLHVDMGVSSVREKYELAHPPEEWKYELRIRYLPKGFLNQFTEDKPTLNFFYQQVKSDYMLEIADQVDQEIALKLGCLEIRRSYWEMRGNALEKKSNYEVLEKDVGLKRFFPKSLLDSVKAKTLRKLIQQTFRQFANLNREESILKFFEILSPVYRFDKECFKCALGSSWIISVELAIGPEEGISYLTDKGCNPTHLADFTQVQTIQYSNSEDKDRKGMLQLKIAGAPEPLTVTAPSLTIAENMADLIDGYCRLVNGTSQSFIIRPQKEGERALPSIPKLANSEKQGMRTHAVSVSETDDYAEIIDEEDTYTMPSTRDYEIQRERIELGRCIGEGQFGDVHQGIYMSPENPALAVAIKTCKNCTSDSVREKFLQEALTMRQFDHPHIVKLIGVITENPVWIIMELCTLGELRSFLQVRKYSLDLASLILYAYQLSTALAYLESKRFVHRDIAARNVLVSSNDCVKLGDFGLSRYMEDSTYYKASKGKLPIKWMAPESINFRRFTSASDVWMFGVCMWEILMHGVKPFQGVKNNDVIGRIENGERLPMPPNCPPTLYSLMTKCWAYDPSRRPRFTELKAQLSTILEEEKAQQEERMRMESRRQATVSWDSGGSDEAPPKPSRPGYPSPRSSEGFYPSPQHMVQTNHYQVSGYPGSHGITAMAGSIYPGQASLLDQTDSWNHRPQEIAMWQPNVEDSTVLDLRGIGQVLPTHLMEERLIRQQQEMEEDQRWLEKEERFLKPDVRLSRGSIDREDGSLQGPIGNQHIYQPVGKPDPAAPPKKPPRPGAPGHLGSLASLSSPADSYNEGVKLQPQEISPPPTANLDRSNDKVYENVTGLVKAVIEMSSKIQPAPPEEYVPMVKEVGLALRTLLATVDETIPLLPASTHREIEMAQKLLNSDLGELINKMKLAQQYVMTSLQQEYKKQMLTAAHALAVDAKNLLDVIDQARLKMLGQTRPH
Assay [12] relates to Fibrinogen (Alexa647-labelled). The experiment in a line: Alexa647-fibrinogen binding to printed small molecules – biochemical, small-molecule microarray, 635/667 nm fluorescence, artefact control for SMM control-protein annotation, profiling panel (AID 1131).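 Note: z-score merges 667 nm fluorescence with per-spot signal-to-noise over triplicate slides.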 The following applies: fibrinogen-A647 binding fluorescence, higher = more signal.
In assay [13] the target is Follistatin (Homo sapiens) (UniProt P19883). The experiment in a line: FST protein binding to printed compounds – biochemical, small-molecule microarray, 635/667 nm fluorescence, primary screen (AID 1132). The following applies: 635 nm fluorescence, higher = more signal.
Follistatin (Homo sapiens), sequence (P19883 whole entry, looked up): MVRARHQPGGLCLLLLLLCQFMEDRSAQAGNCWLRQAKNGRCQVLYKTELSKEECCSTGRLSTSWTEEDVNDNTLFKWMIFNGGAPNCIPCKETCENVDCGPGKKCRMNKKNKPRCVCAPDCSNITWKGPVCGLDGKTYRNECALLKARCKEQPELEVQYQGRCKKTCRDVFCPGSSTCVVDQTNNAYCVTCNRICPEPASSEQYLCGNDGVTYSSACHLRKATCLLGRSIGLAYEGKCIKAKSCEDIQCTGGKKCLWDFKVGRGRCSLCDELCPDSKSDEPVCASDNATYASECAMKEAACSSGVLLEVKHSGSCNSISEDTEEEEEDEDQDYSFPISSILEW
For assay [14], the target named is Fibroblast growth factor 2 (Homo sapiens) (UniProt P09038). The experiment in a line: basic fibroblast growth factor binding to printed compounds – biochemical, small-molecule microarray, 635/667 nm fluorescence, primary screen (AID 1133). The note with it: FGF2, fluorescence 635/667, higher = more signal.
Fibroblast growth factor 2 (Homo sapiens), sequence (P09038 whole entry, looked up): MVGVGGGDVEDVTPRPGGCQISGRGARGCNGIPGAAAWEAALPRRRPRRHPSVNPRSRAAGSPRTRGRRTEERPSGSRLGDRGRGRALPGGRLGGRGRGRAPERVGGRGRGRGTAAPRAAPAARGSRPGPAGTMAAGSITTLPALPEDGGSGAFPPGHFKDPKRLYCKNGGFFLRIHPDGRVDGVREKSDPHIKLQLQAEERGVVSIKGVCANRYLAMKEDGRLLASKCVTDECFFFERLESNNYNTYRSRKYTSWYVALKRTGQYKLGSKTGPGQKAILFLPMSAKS
The nature of assay [15]: JC-1 mitochondrial potential readout, lung cancer cells – cell-based, A549, JC-1 fluorescence, basal, 24 h, 100 nL, profiling panel (AID 1138).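 Note: A549 lung adenocarcinoma cells under basal conditions with no added stimulus; test concentration not given here.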 The following applies: higher = more signal.
A further assay concerns Lefty1. The experiment in a line: Lefty1 protein binding to printed compounds – biochemical, small-molecule microarray, 635/667 nm fluorescence, primary screen (AID 1139). The following applies: fluorescence 635/667, higher = more signal.
Assay [16] relates to wheat germ agglutinin (Triticum aestivum), Alexa647-labelled. The experiment in a line: Alexa647-WGA lectin binding to printed small molecules – biochemical, small-molecule microarray, 635/667 nm fluorescence, artefact control for SMM control-protein annotation, profiling panel (AID 1140).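 Note: score merges 667 nm feature emission with signal to noise over triplicate slides.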 The following applies: WGA-A647 binding, 635 nm fluorescence, higher = more signal.
Assay [17] has as its target Luciferin 4-monooxygenase (Photinus pyralis) (UniProt P08659). The experiment in a line: inhibition of purified Photinus pyralis luciferase – biochemical, luminescence, purified enzyme, 2006 set, primary screen (AID 1141).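 Note: cell-free assay with purified firefly luciferase at 100 ng per well in PBS; test concentration not given here.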 The note with it: purified firefly luciferase, SteadyGlo luminescence, 30 min; higher = more signal, called active from +8 up or from −8 down.

Active and inactive are the calls of the source.

Luciferin 4-monooxygenase (Photinus pyralis), sequence (P08659 whole entry, looked up): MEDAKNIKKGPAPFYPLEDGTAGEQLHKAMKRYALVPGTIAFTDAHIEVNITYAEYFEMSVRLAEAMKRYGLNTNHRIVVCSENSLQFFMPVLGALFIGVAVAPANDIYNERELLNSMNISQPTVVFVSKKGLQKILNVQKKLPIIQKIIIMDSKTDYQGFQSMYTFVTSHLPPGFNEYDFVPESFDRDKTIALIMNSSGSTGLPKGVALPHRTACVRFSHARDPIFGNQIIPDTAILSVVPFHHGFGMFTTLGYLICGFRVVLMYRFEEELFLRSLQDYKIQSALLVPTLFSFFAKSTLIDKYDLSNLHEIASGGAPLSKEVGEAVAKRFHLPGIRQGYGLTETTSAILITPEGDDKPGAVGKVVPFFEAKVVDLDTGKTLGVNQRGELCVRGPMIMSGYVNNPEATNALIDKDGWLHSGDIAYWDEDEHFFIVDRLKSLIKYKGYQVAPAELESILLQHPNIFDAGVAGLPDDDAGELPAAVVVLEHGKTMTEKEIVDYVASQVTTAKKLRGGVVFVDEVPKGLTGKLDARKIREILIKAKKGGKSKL

Consider `COc1ccc([Si](C)(C)[C@H]2[C@H](CC(=O)N3CCC[C@H]3CO)O[C@@]3(C(=O)N(Cc4cccc(N5CCC5=O)c4)c4ccccc43)[C@@H]2C)cc1`, for which the composite z-score with Albumin (Bos taurus) was -0.654; in assay [2] it was 0.229; in [3], -0.0392; in [4] it was 0.395; in assay [5], 0.789; in [6], -0.0115. The composite z-score in the assay on Sam68 (KHDRBS1) stood at 1.31; in assay [7], 0.95; in assay [8] it was 0.759; in [9], 0.744; in [10], 1.24; in assay [11], 0.474. The composite z-score in assay [12] turned out to be 0.734; in assay [13] it was 1.36; in assay [14], 1.55; in the assay on Lefty1 it was 1.38; in assay [16], 0.532. In assay [1], the composite Z-score is -0.804 (inactive). The z-score in assay [15] is 1.4; in assay [17], -0.493 (inactive).
On to `COCC1C2CC[C@H]3C(OCc4ccc(F)cc4C(F)(F)F)OC[C@]4(C)[C@H]3C2=C(CN4C(=O)OC(C)(C)C)[C@H](C)C1COC` (stereo not given in full), for which the composite z-score with Albumin (Bos taurus) turned out to be 1.05; in [2], 0.202; in [3] it was 0.214; in assay [4], 0.698; in assay [5], 3.39; in assay [6], 0.63. For the same compound, the composite z-score in the assay on Sam68 (KHDRBS1) is 1.2; in assay [7] it was -1.12; in assay [8], 1.13; in [9] it was 0.976; in assay [10], 1.18; in assay [11] it was 0.475. Also, the composite z-score was 0.764 in [12]; 0.342 in assay [13]; -0.593 in assay [14]; -0.348 in the assay on Lefty1; 1.14 in [16]. In addition, in [1], the composite Z-score is 0.973 (inactive). For the same compound, the z-score in assay [15] was 1.52; in assay [17], 0.248 (inactive).
Regarding `CO[C@H]1O[C@H](CO)[C@@H](OC(=O)Nc2cccc(F)c2)[C@H](OC(=O)Nc2ccccc2-c2ccccc2)[C@@H]1OC(=O)Nc1ccccc1-c1ccccc1`, the composite z-score with Albumin (Bos taurus) is 0.914; in assay [2], 0.0479; in assay [3] it was -0.0041; in assay [4], 0.385; in [5], 2.56; in assay [6], 1. In addition, the composite z-score in the assay on Sam68 (KHDRBS1) is 1.3; in assay [7], -0.262; in assay [8], 1.23; in [9], 1.61; in assay [10], 1.25; in assay [11] it was 0.797. The composite z-score amounted to 1 in assay [12]; 1.09 in assay [13]; 0.205 in assay [14]; 0.102 in the assay with Lefty1; 1.11 in [16]. Also, the composite Z-score in assay [1] was -0.116 (inactive). Besides, the z-score in assay [15] was -1.16; in [17], 0.923 (inactive).
Consider `Cc1ccc(S[C@]2(C(=O)NCc3ccccc3)CC(=O)N(Cc3cc(C(F)(F)F)cc(C(F)(F)F)c3)[C@@H]2c2ccc(CO)cc2)cc1`, for which the composite z-score is 0.737 in the assay with Albumin (Bos taurus); -0.128 in assay [2]; -0.208 in [3]; 0.433 in [4]; 1.03 in assay [5]; 1.28 in assay [6]. For the same compound, the composite z-score in the assay with Sam68 (KHDRBS1) is -1.01; in assay [7] it was -0.568; in assay [8] it was -0.856; in [9], -0.0768; in [10] it was -0.469; in [11], -0.187. For the same compound, the composite z-score in assay [12] is -1.25; in assay [13] it was 0.401; in [14] it was -0.568; in the assay on Lefty1 it was -0.0758; in [16] it was -1.01. The composite Z-score in assay [1] was 0.3 (inactive). Besides, the z-score in assay [15] is -0.0446; in assay [17], -0.372 (inactive).
On to `Cc1cccc(/C=C/C=O)c1`, for which the composite z-score with Albumin (Bos taurus) was 0.92; in assay [2], -0.139; in [3], -0.104; in assay [4], -0.0363; in assay [5] it was 0.93; in assay [6], 0.364. The composite z-score with Sam68 (KHDRBS1) was 0.339; in assay [7], -0.058; in assay [8], 0.786; in assay [9], -0.109; in assay [10] it was -0.115; in assay [11], 0.0048. Besides, the composite z-score is 0.458 in assay [12]; 0.198 in [13]; -0.163 in assay [14]; -0.119 in the assay on Lefty1; 0.718 in [16]. Moreover, the composite Z-score in assay [1] was -0.77 (inactive). The z-score is 0.538 in assay [15] and -0.953 (inactive) in assay [17].
